Activity calls are given as the source filed them.
Experiments:
[1] = tested on: PRMT1 (protein arginine N-methyltransferase 1); test: PRMT1 binders on small-molecule microarrays, primary screen, biochemical, small-molecule microarray, 635 nm fluorescence (AID 1088); conditions: small-molecule microarray binding, higher = more signal;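 note: binding of Prmt1 protein to compounds spotted on small-molecule microarray slides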
[2] = yeast growth modulation, basal conditions, primary screen, YJM789 clinical isolate, OD600, 24 h (AID 1089);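 note: growth of clinical yeast isolate S. cerevisiae YJM 789 seeded 1000 cells per well; test concentration not given here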; conditions: S. cerevisiae YJM789 growth, higher = more signal, called active from +8 up or from −8 down
[3] = fission yeast growth modulation, primary screen, strain 972, OD600, 24 h, no modulator (AID 1090);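 note: basal condition with compound alone and no growth modifier present; test concentration not given here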; conditions: S. pombe 972 growth, higher = more signal, called active from +8 up or from −8 down
[4] = S. cerevisiae growth modulation with rapamycin, primary screen, strain BY4716, OD600, 96 h (AID 1091); conditions: higher = more signal, called active from +8 up or from −8 down; note: test concentration not given here
[5] = biological target: Torsin-1A-interacting protein 2 (Homo sapiens) (UniProt Q8NFQ8); test: LULL1 binders on small-molecule microarray, primary screen, cell lysate, human LULL1 lysate, 635/667 nm fluorescence (AID 1092); conditions: hLULL1 lysate binding, 635 nm fluorescence, higher = more signal;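 note: probe is lysate of COS7 cells overexpressing human LULL1; score merges per-feature 667 nm fluorescence with signal-to-noise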
[6] = E. coli growth modulation, two-sided OD650, primary screen, E. coli filamentation project, strain DRC41, 24 h (AID 1093); conditions: OD650, 24 h, higher = more signal, called active from +8 up or from −8 down;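 note: MC1000 strain lacking acrAB efflux and sulA so SOS filamentation is blocked; test concentration not given here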
[7] = small-molecule microarray binders of probe aLefty2, primary screen, biochemical, biotinylated probe, 635/667 nm fluorescence (AID 1094); conditions: higher = more signal;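 note: score merges spot fluorescence near 667 nm with spot signal-to-noise ratio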
[8] = tested on: Noggin (protein binding on small-molecule microarray); test: Noggin binders on small-molecule microarray, primary screen, biochemical, 635/667 nm fluorescence (AID 1095); conditions: 635 nm fluorescence, higher = more signal;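 note: score merges 667 nm feature fluorescence with signal to noise over triplicate slides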
[9] = biological target: Neurogenic locus notch homolog protein 3 (Homo sapiens) (UniProt Q9UM47); test: NOTCH3 binders on small-molecule microarray, primary screen, biochemical, 635/667 nm fluorescence (AID 1096); conditions: NOTCH3 binding, 635 nm fluorescence, higher = more signal
[10] = small-molecule microarray binders of probe aEGFR, primary screen, biochemical, biotinylated probe, 635/667 nm fluorescence (AID 1097); conditions: higher = more signal;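 note: probe is a biotinylated anti-EGFR antibody binding compounds printed on slides; score combines fluorescence near 667 nm and signal to noise of each spot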
[11] = tested on: Plasmodium falciparum Sir2 (PF13_0152, Sir2A); test: pfSir2 binders on small-molecule microarrays, primary screen, biochemical, small-molecule microarray, 635 nm fluorescence (AID 1098); conditions: small-molecule microarray binding, fluorescence 635 nm; higher = more signal;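 note: score merges spot fluorescence intensity with its signal-to-noise ratio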
[12] = small-molecule microarray binders of probe aDKK1, primary screen, biochemical, biotinylated probe, 635/667 nm fluorescence (AID 1099); conditions: higher = more signal;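 note: score merges 667nm spot fluorescence with signal to noise across triplicate slides; reference of the scale not given here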
[13] = small-molecule microarray binders of probe aCHRDL2, primary screen, biochemical, biotinylated probe, 635/667 nm fluorescence (AID 1100); conditions: higher = more signal
[14] = splicing luciferase reporter signal modulators, primary screen, spliceosome inhibition project, cell-based, HEK293, splice +/- reporter (AID 1101); conditions: luminescence, 24 h, higher = more signal, called active from +8 up or from −8 down;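 note: HEK293 cells carrying a splicing-competent luciferase reporter gene; test concentration not given here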
[15] = biological target: Fibroblast growth factor 10 (Homo sapiens) (UniProt O15520); test: FGF10 binders on small-molecule microarrays, primary screen, biochemical, small-molecule microarray, 635 nm fluorescence (AID 1102); conditions: FGF10 binding, fluorescence 635 nm, higher = more signal
[16] = tested on: glycogen synthase kinase-3 (GSK3A per assay name; protocol says GSK3B); test: GSK3 binders on small-molecule microarrays, primary screen, biochemical, small-molecule microarray, 635 nm fluorescence, GSK3A (AID 1103); conditions: small-molecule microarray binding, fluorescence 635 nm; higher = more signal; note: the record names both GSK3A and GSK3B
[17] = biological target: Epidermal growth factor receptor (Homo sapiens) (UniProt P00533); test: EGFR binders on small-molecule microarrays, primary screen, biochemical, small-molecule microarray, 635 nm fluorescence (AID 1104); conditions: EGFR binding, higher = more signal;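 note: score merges 667 nm emission intensity with spot signal to noise over triplicate slides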
[18] = biological target: Follistatin-related protein 3 (Homo sapiens) (UniProt O95633); test: FSTL3 binders on small-molecule microarrays, primary screen, biochemical, small-molecule microarray, 635 nm fluorescence (AID 1105); conditions: FSTL3 binding, higher = more signal;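 note: score merges emission near 667 nm and signal to noise per printed spot across three slides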
[19] = biological target: Dickkopf-related protein 1 (Homo sapiens) (UniProt O94907); test: DKK1 binders on small-molecule microarrays, primary screen, biochemical, small-molecule microarray, 635 nm fluorescence scan (AID 1106); conditions: DKK1 binding, higher = more signal;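 note: score merges emission near 667 nm with signal to noise over three replicate slides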
[20] = tested on: Inhibin beta A chain (activin A); test: INHBA (activin A) binders on microarrays, primary screen, biochemical, small-molecule microarray, 635 nm fluorescence scan (AID 1107); conditions: small-molecule microarray binding, higher = more signal;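 note: mouse activin A protein probed at 4.33 µg/mL on printed slides; score merges bound-protein fluorescence near 667 nm with spot signal-to-noise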

Chain of Fibroblast growth factor 10 (Homo sapiens) (O15520 whole entry, looked up): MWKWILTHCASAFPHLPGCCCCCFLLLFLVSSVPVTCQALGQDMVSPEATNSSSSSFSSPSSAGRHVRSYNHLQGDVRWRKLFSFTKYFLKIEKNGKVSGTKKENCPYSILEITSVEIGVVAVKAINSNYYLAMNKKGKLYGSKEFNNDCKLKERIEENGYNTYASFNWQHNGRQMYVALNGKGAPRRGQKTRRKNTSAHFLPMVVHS
Chain of Neurogenic locus notch homolog protein 3 (Homo sapiens) (Q9UM47 whole entry, looked up): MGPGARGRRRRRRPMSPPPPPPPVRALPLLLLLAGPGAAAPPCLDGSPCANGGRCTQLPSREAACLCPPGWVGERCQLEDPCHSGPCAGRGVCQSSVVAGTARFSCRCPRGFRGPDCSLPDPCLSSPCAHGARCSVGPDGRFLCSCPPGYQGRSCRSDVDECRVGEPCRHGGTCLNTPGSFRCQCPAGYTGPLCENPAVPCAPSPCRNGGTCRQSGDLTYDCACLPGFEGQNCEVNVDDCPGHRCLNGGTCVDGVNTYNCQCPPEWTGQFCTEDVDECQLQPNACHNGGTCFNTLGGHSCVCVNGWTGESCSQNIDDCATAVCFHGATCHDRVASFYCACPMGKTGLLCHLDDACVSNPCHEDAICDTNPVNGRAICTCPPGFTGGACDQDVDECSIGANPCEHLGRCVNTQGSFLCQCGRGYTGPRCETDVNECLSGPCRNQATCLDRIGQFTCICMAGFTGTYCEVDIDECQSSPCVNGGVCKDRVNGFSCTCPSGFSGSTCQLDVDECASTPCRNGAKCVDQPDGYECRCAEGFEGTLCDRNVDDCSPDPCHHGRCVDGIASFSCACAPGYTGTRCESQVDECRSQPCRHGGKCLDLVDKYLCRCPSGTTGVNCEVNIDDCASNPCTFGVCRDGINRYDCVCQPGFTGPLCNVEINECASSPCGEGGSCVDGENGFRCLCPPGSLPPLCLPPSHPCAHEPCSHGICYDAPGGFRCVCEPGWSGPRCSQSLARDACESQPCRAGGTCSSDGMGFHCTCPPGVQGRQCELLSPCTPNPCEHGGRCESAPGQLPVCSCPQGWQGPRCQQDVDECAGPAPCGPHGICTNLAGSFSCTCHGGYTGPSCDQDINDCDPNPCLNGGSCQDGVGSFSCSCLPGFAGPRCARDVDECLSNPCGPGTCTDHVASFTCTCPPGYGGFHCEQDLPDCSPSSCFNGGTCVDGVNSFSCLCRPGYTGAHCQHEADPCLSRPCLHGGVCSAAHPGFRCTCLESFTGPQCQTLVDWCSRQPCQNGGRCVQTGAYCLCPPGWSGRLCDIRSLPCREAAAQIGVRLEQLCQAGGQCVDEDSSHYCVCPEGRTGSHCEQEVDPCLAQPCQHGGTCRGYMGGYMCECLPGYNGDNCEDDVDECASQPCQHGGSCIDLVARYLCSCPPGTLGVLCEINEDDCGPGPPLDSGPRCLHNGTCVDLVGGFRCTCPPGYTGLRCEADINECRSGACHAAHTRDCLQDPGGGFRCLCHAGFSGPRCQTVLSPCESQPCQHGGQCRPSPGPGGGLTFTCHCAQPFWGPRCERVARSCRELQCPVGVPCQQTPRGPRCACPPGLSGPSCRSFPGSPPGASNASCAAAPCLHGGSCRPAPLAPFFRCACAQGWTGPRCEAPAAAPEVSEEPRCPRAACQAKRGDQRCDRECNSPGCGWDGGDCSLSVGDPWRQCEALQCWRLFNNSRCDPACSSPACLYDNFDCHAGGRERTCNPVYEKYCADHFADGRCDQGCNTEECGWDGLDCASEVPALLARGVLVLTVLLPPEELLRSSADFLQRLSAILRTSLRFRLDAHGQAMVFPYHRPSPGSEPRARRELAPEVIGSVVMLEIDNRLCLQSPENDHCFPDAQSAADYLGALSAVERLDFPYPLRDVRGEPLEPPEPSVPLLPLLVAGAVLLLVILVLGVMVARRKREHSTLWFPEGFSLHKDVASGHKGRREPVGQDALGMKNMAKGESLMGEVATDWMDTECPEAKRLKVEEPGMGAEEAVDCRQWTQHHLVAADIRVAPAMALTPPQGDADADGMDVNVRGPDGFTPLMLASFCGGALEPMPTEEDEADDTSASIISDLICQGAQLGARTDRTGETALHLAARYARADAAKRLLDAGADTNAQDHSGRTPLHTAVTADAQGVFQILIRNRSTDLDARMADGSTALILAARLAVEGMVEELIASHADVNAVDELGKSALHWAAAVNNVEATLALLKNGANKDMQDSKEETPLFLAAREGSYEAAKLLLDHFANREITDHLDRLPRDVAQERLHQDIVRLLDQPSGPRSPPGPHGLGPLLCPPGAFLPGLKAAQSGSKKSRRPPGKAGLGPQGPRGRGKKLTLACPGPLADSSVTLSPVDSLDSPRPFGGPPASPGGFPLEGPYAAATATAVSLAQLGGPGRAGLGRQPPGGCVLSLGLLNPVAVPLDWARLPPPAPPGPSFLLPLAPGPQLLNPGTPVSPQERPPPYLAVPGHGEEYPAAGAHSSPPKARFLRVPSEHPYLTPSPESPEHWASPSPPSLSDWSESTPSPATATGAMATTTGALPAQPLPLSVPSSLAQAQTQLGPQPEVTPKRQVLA
Chain of Follistatin-related protein 3 (Homo sapiens) (O95633 whole entry, looked up): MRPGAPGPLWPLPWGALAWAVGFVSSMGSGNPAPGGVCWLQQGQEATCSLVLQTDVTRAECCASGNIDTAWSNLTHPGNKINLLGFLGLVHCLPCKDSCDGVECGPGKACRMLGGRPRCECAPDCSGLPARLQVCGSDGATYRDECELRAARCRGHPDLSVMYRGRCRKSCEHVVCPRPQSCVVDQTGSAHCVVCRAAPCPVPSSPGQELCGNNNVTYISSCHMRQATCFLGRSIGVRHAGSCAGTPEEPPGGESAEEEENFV
Chain of Epidermal growth factor receptor (Homo sapiens) (P00533 whole entry, looked up): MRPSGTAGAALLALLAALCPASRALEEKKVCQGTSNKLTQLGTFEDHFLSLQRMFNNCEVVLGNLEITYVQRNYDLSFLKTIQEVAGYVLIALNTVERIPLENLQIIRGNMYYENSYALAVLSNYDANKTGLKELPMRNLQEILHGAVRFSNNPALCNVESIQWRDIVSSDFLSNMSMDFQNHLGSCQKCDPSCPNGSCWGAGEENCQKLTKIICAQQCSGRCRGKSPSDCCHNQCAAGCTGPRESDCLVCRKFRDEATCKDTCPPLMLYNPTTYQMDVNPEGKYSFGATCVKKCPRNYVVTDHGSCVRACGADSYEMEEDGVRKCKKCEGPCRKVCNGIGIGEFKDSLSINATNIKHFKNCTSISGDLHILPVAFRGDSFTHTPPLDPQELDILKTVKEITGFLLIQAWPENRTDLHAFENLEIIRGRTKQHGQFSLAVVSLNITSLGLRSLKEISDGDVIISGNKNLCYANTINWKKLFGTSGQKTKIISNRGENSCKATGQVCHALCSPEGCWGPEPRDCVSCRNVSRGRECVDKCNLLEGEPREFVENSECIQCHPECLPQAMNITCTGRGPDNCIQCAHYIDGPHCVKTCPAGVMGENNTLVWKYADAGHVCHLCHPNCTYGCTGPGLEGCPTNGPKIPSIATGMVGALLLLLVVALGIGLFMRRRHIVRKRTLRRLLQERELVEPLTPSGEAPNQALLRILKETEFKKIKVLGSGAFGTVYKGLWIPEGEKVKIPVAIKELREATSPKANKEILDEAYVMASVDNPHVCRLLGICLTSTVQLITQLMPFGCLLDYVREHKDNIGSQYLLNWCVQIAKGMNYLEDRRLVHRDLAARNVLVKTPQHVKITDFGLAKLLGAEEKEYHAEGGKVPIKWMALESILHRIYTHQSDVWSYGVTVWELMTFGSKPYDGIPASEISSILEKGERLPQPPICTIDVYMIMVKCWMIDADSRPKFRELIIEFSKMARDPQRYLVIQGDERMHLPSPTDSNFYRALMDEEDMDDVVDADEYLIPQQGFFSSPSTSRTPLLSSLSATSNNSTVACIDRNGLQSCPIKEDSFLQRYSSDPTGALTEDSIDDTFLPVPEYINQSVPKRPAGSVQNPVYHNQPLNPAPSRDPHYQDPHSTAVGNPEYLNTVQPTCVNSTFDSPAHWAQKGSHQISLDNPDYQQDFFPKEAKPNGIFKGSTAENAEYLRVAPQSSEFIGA
Chain of Dickkopf-related protein 1 (Homo sapiens) (O94907 whole entry, looked up): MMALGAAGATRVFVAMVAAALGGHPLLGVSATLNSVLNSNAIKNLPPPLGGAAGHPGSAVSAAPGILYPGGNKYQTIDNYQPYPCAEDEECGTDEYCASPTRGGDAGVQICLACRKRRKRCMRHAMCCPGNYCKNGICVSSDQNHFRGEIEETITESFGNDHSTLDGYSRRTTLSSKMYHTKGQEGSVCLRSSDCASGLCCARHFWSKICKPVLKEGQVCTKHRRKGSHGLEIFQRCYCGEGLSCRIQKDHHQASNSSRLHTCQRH
Chain of Torsin-1A-interacting protein 2 (Homo sapiens) (Q8NFQ8 whole entry, looked up): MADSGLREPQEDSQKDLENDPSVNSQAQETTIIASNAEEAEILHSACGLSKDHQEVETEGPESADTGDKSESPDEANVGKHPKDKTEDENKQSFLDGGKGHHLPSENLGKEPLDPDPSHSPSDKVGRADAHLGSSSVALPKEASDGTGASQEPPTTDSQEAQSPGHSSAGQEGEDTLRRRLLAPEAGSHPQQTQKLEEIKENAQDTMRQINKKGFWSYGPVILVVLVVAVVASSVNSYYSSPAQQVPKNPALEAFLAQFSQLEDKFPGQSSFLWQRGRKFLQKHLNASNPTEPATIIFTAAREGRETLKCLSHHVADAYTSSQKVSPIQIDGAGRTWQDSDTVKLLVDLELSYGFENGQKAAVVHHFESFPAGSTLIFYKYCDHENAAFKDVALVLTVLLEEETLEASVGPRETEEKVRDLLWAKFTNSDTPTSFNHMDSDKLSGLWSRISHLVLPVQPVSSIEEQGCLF

Structure (SMILES) | composite z-score [1] | z-score [2] | z-score [3] | z-score [4] | composite z-score [5] | z-score [6] | composite z-score [7] | composite z-score [8] | composite z-score [9] | composite z-score [10] | composite z-score [11] | composite z-score [12] | composite z-score [13] | z-score [14] | composite z-score [15] | composite z-score [16] | composite z-score [17] | composite z-score [18] | composite z-score [19] | composite z-score [20]
C[C@@H]1CC[C@H]2C(=O)O[C@H](COc3ccc(C(C)(C)C)cc3)CN2[C@H]1c1ccc(Br)cc1 | -0.59 | 1.55 (inactive) | 0.406 (inactive) | 1.4 (inactive) | -0.121 | -0.756 (inactive) | -0.291 | -0.273 | -0.428 | -0.122 | 0.751 | -0.136 | -0.299 | 0.148 (inactive) | -0.0611 | -0.533 | -0.287 | -0.175 | 0.0539 | 0.352
CN(C)C(=O)[C@@]1(Cc2ccccc2)N=C(c2ccc(OCCCO)cc2)O[C@H]1c1ccccc1CN=[N+]=[N-] | 1.56 | -1.88 (inactive) | -0.31 (inactive) | 0.477 (inactive) | 3.17 | 0.73 (inactive) | 0.578 | 0.801 | 0.969 | 0.361 | 1.2 | 1.44 | 1.35 | 0.32 (inactive) | 1.47 | 0.777 | -0.194 | 0.732 | 0.0591 | 0.784
CC(C)[C@@H](OCc1ccccc1)[C@H](C)C=NOC[C@@H](C)[C@H](OCc1ccccc1)C(C)C | 0.341 | 0.0268 (inactive) | 0.893 (inactive) | 0.338 (inactive) | -0.218 | 0.413 (inactive) | -0.0862 | 0.367 | 0.421 | -0.0234 | 0.556 | -0.319 | -0.552 | 0.741 (inactive) | 0.5 | -0.076 | 0.363 | 0.303 | 0.429 | -0.0094
C[C@H]1CC[C@@H](C(=O)O)N[C@@H]1c1ccc(C#CCN(C)C)cc1 | -0.521 | 1.07 (inactive) | -0.509 (inactive) | -0.434 (inactive) | -0.141 | 0.657 (inactive) | -0.128 | 0.102 | 0.498 | -0.0564 | 0.785 | -0.275 | -0.337 | -0.248 (inactive) | 0.425 | 0.429 | 0.44 | 0.481 | 0.33 | 0.222
COC(=O)C1=C(C)[C@@H](O)[C@@H](C)[C@H](c2c(OC)c(OC)c(C)c(OC)c2OC)O1 | -0.462 | 0.645 (inactive) | 0.629 (inactive) | -0.22 (inactive) | -0.166 | 0.164 (inactive) | -0.142 | 0.461 | 0.105 | -0.106 | 0.191 | -0.27 | -0.595 | -0.361 (inactive) | 0.256 | -0.419 | 0.269 | 0.398 | 0.56 | 0.394
C=CCOC(=O)[C@H]1[C@@H]2C(=O)O[C@@H](c3ccccc3)[C@@H](c3ccccc3)N2[C@@H](c2ccc(OCCOC(=O)[C@H]3C[C@H]4C(=O)N[C@@H](Cc5ccccc5)C(=O)N4[C@H]3c3ccc(O)cc3)cc2)[C@]12C(=O)Nc1ccccc12 | 1.55 | 1.44 (inactive) | 1.14 (inactive) | 4.4 (inactive) | 2.4 | 1.37 (inactive) | -0.0174 | 1.6 | 1.06 | 0.0499 | 1.4 | -0.206 | -0.361 | 0.72 (inactive) | 1.15 | 1.18 | 0.892 | 1.22 | 1.06 | -1.01
CCCCc1nc2c(c3c1C[C@H](C)OC3)CN(CCC(C)C)CC2 | 1.49 | -0.147 (inactive) | -1.52 (inactive) | -1.07 (inactive) | 2 | 0.567 (inactive) | -0.114 | 0.582 | 1.11 | -0.0627 | 0.956 | -0.0466 | -0.47 | -0.0873 (inactive) | 0.627 | 1.25 | 0.488 | 1.26 | 0.562 | 0.0968
C=CCOC(=O)[C@H]1[C@@H]2C(=O)O[C@@H](c3ccccc3)[C@@H](c3ccccc3)N2[C@@H](c2ccc(OCCOC(=O)[C@H]3C[C@H]4C(=O)N5CCC[C@H]5C(=O)N4[C@H]3c3cccc(OCCO)c3)cc2)[C@]12C(=O)Nc1ccc(I)cc12 | 1.53 | -0.104 (inactive) | -0.77 (inactive) | 0.289 (inactive) | 3.41 | -0.301 (inactive) | 1.35 | 1.49 | 1.12 | 0.938 | 2.03 | 2.12 | 1.36 | 1.1 (inactive) | 1.4 | 1.37 | 1.02 | 1.41 | 1.22 | 1.47
[N-]=[N+]=NCc1ccccc1C[C@]1(C(=O)NCc2ccccc2)N=C(c2ccc(OCCCO)cc2)O[C@H]1c1ccccc1N=[N+]=[N-] | 1.26 | 0.228 (inactive) | 1 (inactive) | 6.01 (inactive) | 3.17 | 0.368 (inactive) | 0.284 | 0.179 | 0.755 | 0.464 | 1.3 | 0.658 | 1.09 | 0.00592 (inactive) | 0.856 | 1.12 | -0.463 | 0.188 | -0.678 | -0.222
CCOC(=O)NN=C1C[C@@H](O)[C@@H](O)[C@@H]2[C@@H]3C(=O)N(C(C)(C)C)C(=O)[C@@H]3CC[C@@H]12 | -0.172 | -1.04 (inactive) | 0.213 (inactive) | -0.626 (inactive) | -0.786 | 0.572 (inactive) | -0.0569 | 0.261 | -0.861 | 0.0021 | -0.241 | 0.166 | 0.599 | 0.172 (inactive) | 0.34 | -1.09 | 0.43 | -1 | -0.567 | -2.83

From PubChem BioAssay
